Rows were chosen to be rich in hits. Some 11% of all compounds tested hit in one or more screens of this group.
NS1 inh: qHTS Assay for Inhibitors of Influenza NS1 Protein Function. Potency, µM (doses to about 46.1 µM), for inactives: at the highest dose activity, positive = more growth. actives 0.4% (n = 270,000); calls by dose curve; note: actives are rising curves; nearly all actives have a fitted effect of over 50% in size
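Recovery from NS1-induced slow growth read by OD600 in budding yeast switched to galactose assay medium (pH 6.0, -URA) at 1:100 dilution. Compound 23 nl per well; the matching strain lacking NS1 serves as control.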
AMA1-RON2 inh: qHTS for Inhibitors of AMA1-RON; Towards Development of Antimalarial Drug Lead: Primary Screen. Plasmodium falciparum AMA1 (3D7) - RON2 peptide interaction. AlphaScreen AMA1-biotinylated RON2 peptide binding. Potency, µM (series often up to 58.2 µM), for inactives: top-dose activity change, negative = inhibition, hits mostly inhibitors. actives 0.2% (n = 360,000). AID 720542, 2013;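 note: 0% = vehicle wells and -100% = peptide control; nearly all actives have a fitted effect of over 45% in size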
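AMA1 (3D7) with his tag at 25 nM final met compounds first, then biotinylated RON2 peptide at 25 nM; detection used donor plus acceptor beads, 10 µg/mL apiece, read by AlphaScreen after 30 min at room temperature.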
Pf growth 96h: Primary qHTS for delayed death inhibitors of the malarial parasite plastid, 96 hour incubation. P. falciparum luciferase reporter growth, 96 h. Potency, µM (highest dose often 28.7 µM), for inactives: at the highest dose activity change, negative = inhibition, actives largely listed as inhibitors. actives 6.9% (n = 320,000); note: % is set by controls: 0 for no effect and ±100 for the full control effect
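P. falciparum expressing integrated firefly luciferase grown in erythrocytes (2% hematocrit, 0.05% parasitemia final) with compounds for 96 hours at 37 C, 5% CO2. Growth inhibition read as loss of luminescence after adding luciferase detection reagent.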
Pf growth 48h: Primary qHTS for delayed death inhibitors of the malarial parasite plastid, 48 hour incubation; actives 5.9% (n = 310,000); Potency, µM (titrated, usually from 28.7 µM), for inactives: top-dose activity change, negative = inhibition, most hits filed as inhibitors; P. falciparum luciferase growth in erythrocytes, 48 h; AID 504832, 2011; note: % is set by controls: 0 for no effect and ±100 for the full control effect
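Firefly luciferase activity from engineered P. falciparum reports growth; inhibitors lower the luminescent signal. Cultures contained 2% hematocrit erythrocytes at 0.1% final parasitemia.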
Sm TGR block: qHTS Assay for the Inhibitors of Schistosoma Mansoni Peroxiredoxins | Schistosoma mansoni thioredoxin glutathione reductase (TGR), Q962Y6 | purified TGR, DTNB reduction, TNB absorbance 405 nm | Potency, µM (titrated, usually from 114 µM), without a hit: at the top dose activity change, negative = inhibition, usual class: inhibitors | actives 3% (n = 360,000); note: % is set by controls: 0 for no effect and ±100 for the full control effect; nearly all actives have a fitted effect of over 60% in size
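TGR 20 nM + NADPH 100 uM (dispensed conc.), cpd preinc 15 min RT; start with NADPH (500 uM addition) then DTNB (15 mM addition). Kinetic TNB absorbance, 405 nm filter. Four-parameter Hill fit across titration.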
The depositor's hits bear a star; ? = inconclusive; . = no result shown; [ ] = remark or other dose. Unless noted, calls come from the whole dose curve; as a rule, active = well fitted curve in the direction sought with a large enough effect; inconclusive = small, poorly fitted or top-dose-only effect, or another doubt; inactive = no such curve, though single readings can be large; an effect the other way counts as inactive or inconclusive. Potency is the fitted concentration of half-maximal effect.

SMILES	NS1 inh	AMA1-RON2 inh	Pf growth 96h	Pf growth 48h	Sm TGR block
CCOC(=O)c1cnc(Nc2nc3ccccc3o2)nc1CN1CCN(C)CC1	0%	27%	?	2%	50µM*
CCOC(=O)C1CCN(C(=O)c2ccc3c(c2)N=C(CC)c2cc(C)ccc2S3)CC1	.	.	.	.	-8%
S=C(NCCN1CCOCC1)N/N=C/c1cccs1	4%	86%	2.3µM*	3.3µM*	-1%
CCOc1ccc(CN(CCC#N)C(=S)NC(=O)c2ccccc2)cc1	-28%	77%	?	?	1%
O=[N+]([O-])c1ccc(-[n+]2c(-c3ccccc3)cc(-c3ccccc3)cc2-c2ccccc2)cc1	-6%	-2%	0%	?	8%
COC(=O)[C@@H]1C[C@H]2CC[C@H](O)C[C@H]2N1Cc1ccccc1OS(=O)(=O)c1ccc(C)cc1	0%	-1%	?	10µM*	?
Cc1ccc(C(=O)NCC(c2ccco2)S(=O)(=O)c2ccc(Cl)cc2)cc1C (centres undefined)	.	.	.	.	11µM*
CCOC(=O)c1[nH]c(C)c(C(=O)NCc2ccco2)c1C	3%	-6%	3%	17%	-3%
O=C(NCc1ccccc1F)C1CCN(c2nn3cc(-c4ccc(F)cc4)nc3s2)CC1	.	.	.	.	1%
CCCCCCCCCCCCOCCOCCOCCOCCOCCOCCOCCOCCOCCO	.	.	11µM*	?	.
CC(=O)Nc1ccc(NC(=O)/C(=C/c2ccco2)NC(=O)c2ccccc2)cc1	8%	11%	?	10%	.
COc1ccc(N=C/C=C2\C=C(c3ccccc3)OC(C)(C)O2)cc1	-9%	?	?	?	40µM*
CC(C)CNS(=O)(=O)c1ccc(CCC(=O)Nc2ccc3c(c2)OCO3)cc1	10%	-4%	4.1µM*	-7%	3%
CN(c1ccccc1C(=O)N1CCN(c2ccccc2F)CC1)S(=O)(=O)c1ccccc1	-27%	1%	10µM*	-29%	-1%
C[n+]1ccc2[nH]c3ccccc3c2c1	.	-1%	.	.	.
CCOc1ccc(C(=O)/C=C/c2cn(CC(O)CN3CCc4ccccc43)c3ccccc23)cc1 (centres undefined)	.	.	.	.	5%
O=C(Nc1nc2c(F)cc(F)cc2s1)C1CC(=O)N(Cc2ccco2)C1 (centres undefined)	-1%	-1%	5%	1%	5µM*
CCN(Cc1ccccc1)S(=O)(=O)c1c(C(=O)N2CCCC2)c(C)n(C)c1C	4%	-2%	?	19%	-12%
CCc1ccc(NC(=O)C(CC)n2c(=O)c(C(F)(F)F)nc3ccccc32)cc1 (centres undefined)	.	.	.	.	0%
CC(=O)N(CN1C(=O)CCC1=O)c1ccc(Cl)c(Cl)c1	.	0%	?	8%	13%
COc1ccc(CCNC(=O)C2CCC(=O)N2S(=O)(=O)c2ccc(C)cc2)cc1 (centres undefined)	6%	-3%	?	-6%	-8%
Cc1ccc(-c2ccc(C(=O)NCCCNC(=O)c3cnccn3)o2)cc1Cl	-2%	10%	-1%	?	32µM*
CCCC(=O)Nc1ccc2c(c1)nc1n2CCN(CCOC)C1	3%	42%	-19%	-3%	20µM*
Cc1noc(C)c1COc1ccccc1C(=O)NCc1ccccc1Cl	.	5%	5.2µM*	?	-3%
Cc1ccc2c(C(=O)CSc3ccccc3)c(C)[nH]c2c1	-5%	6%	37%	37%	-6%
SMILES	NS1 inh	AMA1-RON2 inh	Pf growth 96h	Pf growth 48h	Sm TGR block
COc1ccc(C(=O)Nn2c(CC(C)C)nc3cc(Cl)ccc3c2=O)c(OC)c1	18%	-3%	?	-7%	-17%
COc1cccc(-c2nnn(C/C(N)=N/O)n2)c1	11%	19%	2.3µM*	58%	7%
CCCC(=O)NC(Oc1ccc(Cl)cc1Cl)C(Cl)(Cl)Cl (centres undefined)	7%	-2%	35%	-1%	32µM*
CCCc1cc(=O)oc2cc(OCC(=O)N3CCN(Cc4ccc5c(c4)OCO5)CC3)ccc12	-33%	-1%	12µM*	?	1%
Cc1ccccc1Nc1nc(CSc2nnc(-c3ccoc3C)n2C)cs1	7%	6%	62%	-68%	35µM*
COc1ccc(/C=C/C(=O)O)cc1S(=O)(=O)N1CCCCC1	5%	11%	16%	8%	-4%
CCOc1ccc(CC(=O)NCc2ccc3c(c2)CCN3C(=O)c2ccccc2)cc1OCC	.	.	.	.	-8%
Brc1ccc(-c2csc(NC3=NCCCCC3)n2)cc1	-1%	?	13µM*	57%	-5%
Cc1ccc(N(CC(=O)Nc2ccccc2-c2ccccc2)S(=O)(=O)c2ccccc2)cc1	?	-8%	6.6µM*	?	4%
COc1ccc(C[C@H]2c3cc(O)c(OC)cc3CC[N+]2(C)[O-])cc1O (some centres undefined)	4%	?	?	?	18µM*
CCNC(=S)NNC(=O)CCc1nc2cc(Cl)ccc2n(Cc2ccccc2)c1=O	2%	50%	5.9µM*	?	-1%
Cc1cc(=O)[nH]c(NN=Cc2c(Cl)cccc2Cl)n1	.	90%	.	.	.
COc1ccc(C(C)N2CC34C=CC(O3)C(C(=O)OCC(C)C)C4C2=O)cc1 (centres undefined)	0%	.	15µM*	9%	1%
COc1ccc([C@H]2CC(=O)C=C(c3ccnc4ccc(Cl)cc34)C2)cc1	.	-6%	?	?	-3%
O=C(c1ccccc1NS(=O)(=O)c1cccc2cccnc12)N1CCOCC1	.	-6%	?	3%	3%
CC(C)(C)NCC(O)c1ccccc1Cl (centres undefined)	-6%	.	?	?	.
Cc1oc2ccccc2c1CC(=O)NCCCN(C)C	-5%	-8%	5%	2.1µM*	-21%
O=C(CS(=O)c1ccc(C(F)(F)F)cc1[N+](=O)[O-])Oc1ccccc1 (centres undefined)	-156%	-19%	-79%	.	35µM*
Cc1cccc(C)c1NC(=O)C1C(c2ccc3c(c2)OCO3)=Nc2ccccc2N1C(=O)c1cccc2ccccc12 (centres undefined)	.	-6%	.	.	.
CCCCNC(=O)C1(C)CCCCN1C(=O)c1cccc(OC(F)(F)F)c1 (centres undefined)	.	6%	.	.	.
c1ccc(C(c2ccccc2)N2CCN(Cc3nnnn3C3CCCC3)CC2)cc1	-41%	-19%	37%	?	?
Cc1cccn2c(=O)cc(CSc3nnc(NC(=O)c4ccc(F)cc4)s3)nc12	.	.	.	.	4%
CC(C)NC(=O)CCCOc1ccc(Cl)cc1Cl	-50%	-1%	10µM*	.	-3%
O=C(Nc1ccc(C(F)(F)F)cc1)C1CCCN(c2cnccn2)C1 (centres undefined)	.	.	.	.	-1%
CC(=O)N(C1=C(N2CCOCC2)C(=O)c2ccccc2C1=O)c1ccc(C(=O)O)cc1	0%	0%	0.41µM*	1µM*	2.8µM*
Cc1sc2nc(SCC(=O)N3CC(C)OC(C)C3)n(C)c(=O)c2c1C (centres undefined)	1%	0%	?	-19%	-29%
O=C(/C=C/c1ccco1)Nc1ccccc1N1CCCCC1	.	-25%	33%[1.15 µM]	?	45µM*

Assay outcomes: PubChem BioAssay, National Center for Advancing Translational Sciences (NCATS)
